# Measurements from PubChem BioAssay AID485344 (National Center for Advancing Translational Sciences (NCATS), 2010).
# About 6,900 (2%) of roughly 340,000 compounds were called active. This is one part of a sample in which actives are shown more often than they occur. Cut-off read from the data, not from the text of the source: active = inhibition above about 30%; inactive = below that, where a call was filed.
# Biological target: D(2) dopamine receptor (Homo sapiens) (UniProt P14416)
# Assay: HTS Assay for Allosteric Antagonists of the Human D2 Dopamine Receptor: Primary Screen for Antagonists; note: 0% is about no effect
# Settings: HEK293 TREx D2 cells, calcium flux, dopamine EC80; at 10 µM; active compounds read high
# Method in brief: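 Tetracycline-induced HEK293 TREx cells expressing D2 receptor forced-coupled to calcium signalling, loaded with no-wash calcium dye. Compounds added and calcium flux read 180 s, then dopamine added at EC80 and read a further 180 s.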
# Sequence of D(2) dopamine receptor (Homo sapiens) (P14416 whole entry, looked up): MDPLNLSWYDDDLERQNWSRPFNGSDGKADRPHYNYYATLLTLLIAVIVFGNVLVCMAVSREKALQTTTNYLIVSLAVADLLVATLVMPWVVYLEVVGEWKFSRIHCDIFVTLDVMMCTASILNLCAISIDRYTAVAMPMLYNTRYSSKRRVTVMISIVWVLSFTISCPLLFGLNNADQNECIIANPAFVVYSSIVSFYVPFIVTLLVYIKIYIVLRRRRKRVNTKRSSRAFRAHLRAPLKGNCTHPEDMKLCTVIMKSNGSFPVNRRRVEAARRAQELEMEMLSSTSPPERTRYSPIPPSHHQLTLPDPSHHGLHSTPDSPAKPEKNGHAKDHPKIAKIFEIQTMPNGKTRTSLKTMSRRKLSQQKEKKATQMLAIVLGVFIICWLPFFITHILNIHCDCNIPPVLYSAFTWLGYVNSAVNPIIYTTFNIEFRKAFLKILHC
row,SMILES,inhibition
1,Cc1ccc2nc(NC(=O)C3CSC4(C)CCC(=O)N34)sc2c1 (stereo not drawn),-20% (inactive)
2,CCOC(=O)C1CCCN(CCSc2ccc(C)cc2)C1 (stereo not drawn),43.5% (active)
3,Cc1ccc(S(=O)(=O)NCCNC(C)c2ccc(Br)cc2)cc1 (stereo not drawn),-7.75% (inactive)
4,CCC(c1nnc(SCC(=O)NNC(=O)c2ccccc2)n1Cc1ccccc1)N(C)C (stereo not drawn),-24.9% (inactive)
5,COCCCNC(=O)C1CC(=O)N(c2ccc(C)cc2)C1 (stereo not drawn),-5.47% (inactive)
6,Cc1ccc2nc(Nc3ccccc3)cc(C)c2c1,-16.8% (inactive)
7,COc1cc(NC(=O)NCC2CCN(Cc3ccc(C)cc3)CC2)cc(OC)c1OC,33.3% (active)
8,O=c1ccc2c(-c3ccccc3S(=O)(=O)O)c3ccc(O)c(O)c3oc-2c1O,13.3% (inactive)
9,COC(=O)c1ccc(CSc2ccccc2C)o1,34.1% (active)
10,Cc1ccc(CN2CCN(/N=C/c3cccnc3)CC2)c(C)c1,-10.4% (inactive)
11,CC(Oc1ccc(Br)cc1)C(=O)NC1CCCCCC1 (stereo not drawn),-1.39% (inactive)
12,Cc1cc(C)cc(NC(=S)NCc2ccc(F)cc2)c1,17.7% (inactive)
13,Cc1ccc(C)c(NC(=O)COC(=O)CSc2ccccc2)c1,-6.28% (inactive)
14,O=C(Nc1ccccc1C(=O)Nc1ccncc1)c1ccc([N+](=O)[O-])cc1,-16% (inactive)
15,O=C(Nn1cnc2ccccc2c1=O)c1ccc([N+](=O)[O-])cc1Cl,-1.86% (inactive)
16,CCN(CC)CCNC(=O)c1ccc(NS(=O)(=O)c2ccc3c(c2)OCCO3)cc1,1.77% (inactive)
17,COc1ccc2c(C)cc(SCC(=O)NCC3CCCO3)nc2c1 (stereo not drawn),0.454% (inactive)
18,CCC1(CC)NC(=O)N(CC(=O)OCC(=O)c2cc(C)c(C)cc2C)C1=O,-22.9% (inactive)
19,Fc1ccc(NC(=S)N2CCc3[nH]c4ccccc4c3C2)cc1,-0.813% (inactive)
20,N=C1C(c2nc3ccccc3s2)=C(O)CN1NC(=O)c1ccc([N+](=O)[O-])cc1,42.3% (active)
21,CCN(C(=O)COC(=O)Cc1c(F)cccc1Cl)c1c(N)n(Cc2ccccc2)c(=O)[nH]c1=O,4.82% (inactive)
22,CCOc1ccccc1/C=c1\sc2nc(-c3ccco3)nn2c1=O,33.5% (active)
23,O=C(c1ccc(Cl)nc1)N1CCN(S(=O)(=O)c2ccc3c(c2)OCCO3)CC1,-22.8% (inactive)
24,CCc1cccc(C)c1NC(=O)COC(=O)CC1CCCC1,-13.9% (inactive)

row,SMILES,inhibition
1,COc1ccccc1N1CCN(C(=O)c2c(-c3c(Cl)cccc3Cl)noc2C)CC1,40% (active)
2,CSCCC(NC(=O)c1ccccc1)C(=O)N1CCCCCCC1 (stereo not drawn),-18.4% (inactive)
3,CC1CCN(c2ccc([N+](=O)[O-])c(SCCO)c2)CC1,-11.8% (inactive)
4,Cn1c(SCC(=O)Nc2ccc(N3CCOCC3)cc2)nnc1C(F)(F)F,6.16% (inactive)
5,CCn1cc(C(=O)N2CCN(Cc3ccc4c(c3)OCO4)CC2)c2cc(OC)c(OC)cc2c1=O,32.8% (active)
6,CCc1ccc(CNC(=O)C2CCCN(c3nc4ccccc4o3)C2)cc1 (stereo not drawn),39.6% (active)
7,CN(C(=O)CSc1nnc(-c2ccc3c(c2)OCO3)o1)C1CCS(=O)(=O)C1 (stereo not drawn),8.68% (inactive)
8,Cc1ccc2cc(CCNC(=O)c3ccc4c(c3)OCO4)c(=O)[nH]c2c1,-22% (inactive)
9,Cc1cc(C)nc(SCC(=O)N(C)C)n1,7.94% (inactive)
10,O=C(CSc1nnc(Nc2ccccc2F)s1)NC1CCCC1,12.9% (inactive)
11,O=C(C1CC(=O)N(C2CCCC2)C1)N1CCN(c2cccc(C(F)(F)F)c2)CC1 (stereo not drawn),11.8% (inactive)
12,CCN(CC)C(CNC(=O)CSc1nnnn1-c1cccc(F)c1)c1ccco1 (stereo not drawn),-7.6% (inactive)
13,Cc1ccc(OCCCC(=O)Nc2ccc3c(c2)OCCO3)cc1,-2.09% (inactive)
14,COc1ccc(NC(=O)CN(C)C(=O)c2cc(C3CC3)nn2-c2ccccc2)cc1,39.5% (active)
15,NS(=O)(=O)c1ccc(CNC(=O)c2cccc(Oc3ccccc3)c2)cc1,9.32% (inactive)
16,COc1ccccc1C(=O)COC(=O)CSCC(=O)Nc1cc(C)on1,14.3% (inactive)
17,Cc1cc(C)n2nc(C(=O)Nc3cccc(S(=O)(=O)N4CCOCC4)c3)nc2n1,7.16% (inactive)
18,COc1ccccc1C(CNC(=O)c1ccc(C)c(S(=O)(=O)N2CCCCC2)c1)N(C)C (stereo not drawn),8.09% (inactive)
19,Cc1ccc(CN2CC(C(=O)N3CCN(S(=O)(=O)c4ccccc4)CC3)CC2=O)cc1 (stereo not drawn),-4.27% (inactive)
20,CC(NC(=O)CN(C)S(=O)(=O)c1ccc(F)cc1)C1CC2CCC1C2 (stereo not drawn),2.6% (inactive)
21,CC(C)CCN1CCN(Cc2ccc(C(F)(F)F)cc2)CC1CCO (stereo not drawn),14.1% (inactive)
22,O=C(CCN1CCN(c2ccccc2)CC1)NNC(=S)Nc1ccccc1,61.2% (active)
23,Cn1c(=O)c(=O)n(C)c2cc(S(=O)(=O)NCCN3CCN(c4ccccc4F)CC3)ccc21,42.8% (active)
24,CCn1c(C)nc2c1C(=O)c1ccccc1C2=O,34.8% (active)

row,SMILES,inhibition
1,Cc1ccnc(NS(=O)(=O)c2ccc(NC(=O)c3ccc(S(=O)(=O)N4CCOCC4)cc3)cc2)n1,-5.53% (inactive)
2,CN1C(C(=O)NCc2ccco2)CC2Cn3c(nc4ccccc43)C21 (stereo not drawn),12.7% (inactive)
3,COc1ccccc1C(=O)Nc1ccc(OCC(=O)N2CCCCC2)cc1,-21.7% (inactive)
4,O=C(NNC(=S)NC1CCCCC1)c1ccccc1Cl,-5.96% (inactive)
5,Cn1c(C(=O)NCCN2CCc3ccccc3C2)cc2c(=O)[nH]c3ccccc3c21,32.3% (active)
6,Cc1ccccc1C(=O)NC(=S)NC1CC1,31.1% (active)
7,COc1ccccc1NC(=O)CSc1nnc(C)n1CC1CCCO1 (stereo not drawn),-14.5% (inactive)
8,CCOc1ccc(S(=O)(=O)N2CCC(C(=O)NCC(=O)Nc3cccc(Cl)c3C)CC2)cc1,0.735% (inactive)
9,Cc1ccc(NC(=O)CCCNC(=O)c2ccc(Cl)cc2)cc1S(=O)(=O)N1CCCCC1,2.49% (inactive)
10,CCOC(=O)c1c(C)oc(C)c(C(=O)OCC)c1=O,-5.88% (inactive)
11,COc1ccccc1-c1sc2ccccc2c1-c1ccc(Br)nc1,7.5% (inactive)
12,O=C(NCCCN1CCOCC1)c1ccc([N+](=O)[O-])cc1[N+](=O)[O-],48.1% (active)
13,CC(Oc1ccccc1)C(=O)Nc1c2c(nn1-c1ccccc1)CS(=O)C2 (stereo not drawn),30.2% (active)
14,CC1CC1C(=O)OCC(=O)Nc1cccc(F)c1 (stereo not drawn),17.3% (inactive)
15,COc1ccc(CN2CCC(c3nc4ccc(Cl)cc4[nH]3)CC2)cc1,59.7% (active)
16,CC1CCCCN1C(=O)CCS(=O)(=O)Cc1ccccc1 (stereo not drawn),3.72% (inactive)
17,Cc1ccc(C(=O)OCC(=O)N2CC(C)CC(C)C2)cc1S(=O)(=O)N1CCCCC1 (stereo not drawn),19.3% (inactive)
18,NS(=O)(=O)c1cc(C(=O)OCC(=O)NNC(=O)c2ccccc2)ccc1Cl,2.99% (inactive)
19,CCCn1c(N)c(C(=O)CSc2nnc3n2CCCCC3)c(=O)[nH]c1=O,3.63% (inactive)
20,N#CCCN(C(=O)COC(=O)C1CCN(c2ccc(C(F)(F)F)cn2)CC1)c1ccc(F)cc1,5.59% (inactive)
21,CCOC(=O)CN(Cc1ccc(OC)c(OC)c1)S(=O)(=O)c1ccc(OC)cc1,-14% (inactive)
22,CCOc1cc2[nH]c(=O)n(Cc3ccc(C(=O)NCCCN4CCCC4=O)cc3)c(=O)c2cc1OCC,9.71% (inactive)
23,CN(CC(=O)Nc1ccc(Cl)c(C(F)(F)F)c1)C(=O)CCC(=O)c1ccccc1,5.01% (inactive)
24,COc1ccc(S(=O)(=O)N2CCOCC2)cc1NC(=O)CC1CC2CCC1C2 (stereo not drawn),-10.8% (inactive)

row,SMILES,inhibition
1,NS(=O)(=O)c1ccc(-c2ccc(/C=C3\SC(=O)NC3=O)o2)cc1,47.3% (active)
2,Cc1ccc(S(=O)(=O)N2CCOCC2)cc1C(=O)Nc1ccccc1N1CCCC1,3.22% (inactive)
3,COC(=O)c1sc(NC(=O)COC(=O)C2CCC2)c(C(=O)OC)c1C,3.68% (inactive)
4,O=C(CCC(=O)c1cccs1)NC1CCCCCC1,-3.48% (inactive)
5,O=C(COc1ccccc1F)NC1CC1,-13.9% (inactive)
6,C/C(=N\NC(=S)NCc1ccccc1)C1CCCCC1,-10.6% (inactive)
7,C/C=C/c1ccc(OCC(O)CN2CCCCCCC2)c(OC)c1 (stereo not drawn),-10.5% (inactive)
8,CCOc1ncccc1C(=O)OCC(=O)N1c2ccccc2CC1C (stereo not drawn),-9.6% (inactive)
9,CC(C)(C)C(=O)CCN1C(=O)C2(OCCO2)c2ccccc21,-2.06% (inactive)
10,Cc1ccc(C)c(NC(=O)C(c2ccccc2)N2CCN(CC(=O)NC3CC3)CC2)c1 (stereo not drawn),5.16% (inactive)
11,COc1ccc(-c2nc(N)ncc2-c2ccc(Cl)cc2)c(O)c1,-27.1% (inactive)
12,Cc1ccc(C)c(NC(=O)CN(C)C(=O)c2ccc3ncsc3c2)c1,17.4% (inactive)
13,CC(=O)Nc1ccc(NC(=O)C(C)OC(=O)C2CC(=O)N(CCc3ccccc3)C2)cc1 (stereo not drawn),-0.386% (inactive)
14,CCN(CC)c1ccc(NC(=O)CN2CCN(c3ccccn3)CC2)cc1,5.78% (inactive)
15,COc1ccc(C(=O)OCC(=O)Nc2cccc(C(C)=O)c2)cc1OC,113% (active)
16,COCCN(C(=O)CC1CCCCC1)c1c(N)n(CC(C)C)c(=O)[nH]c1=O,-47.9% (inactive)
17,Cc1ccc2oc(=O)c3cnn(CC(=O)N4CCCCCC4)c3c2c1,-0.561% (inactive)
18,COC(=O)[C@]1(C)CCC[C@@]2(C)C3CC[C@]4(OC(C)=O)C[C@@]3(CCC21)CC4=NO (stereo partly drawn),2.69% (inactive)
19,CCc1ccc(Nc2n[n+](-c3ccccc3)c(-c3cccc(Cl)c3Cl)s2)cc1,6.13% (inactive)
20,CC(C)(C)OC(=O)Nc1ccc([C@@H](NC(=O)OC(C)(C)C)C(=O)OC(C)(C)C)cc1,5.44% (inactive)
21,C#CCOCCOCCOCCNc1nc(N2CCN(C(=O)[C@H](CCCCN)n3cc(CCC(=O)O)nn3)CC2)nc(N2CCN(C(=O)[C@H](CCCCN)n3cc(CC(C)O)nn3)CC2)n1 (stereo partly drawn),-5% (inactive)
